# Source: PubChem
# An excerpt weighted towards active compounds, which were near 9.5% of everything screened.
# NS1 inh: qHTS Assay for Inhibitors of Influenza NS1 Protein Function | Potency, µM (series often up to 46.1 µM), for inactives: at the top dose activity, positive = more growth | 270,000 tested, 0.4% active; note: actives are rising curves; nearly all actives have a fitted effect of over 50% in size
#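 Growth recovery, yeast-based: influenza A NS1 expressed in S. cerevisiae causes slow growth, and suppressors are detected by OD600. The parent strain without NS1 is used as positive control.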
# Pf growth 96h: Primary qHTS for delayed death inhibitors of the malarial parasite plastid, 96 hour incubation; P. falciparum luciferase reporter growth, 96 h; Potency, µM (top dose mostly 28.7 µM), for inactives: at the top dose activity change, negative = inhibition, most hits filed as inhibitors; 320,000 tested, 6.9% active; active = well fitted inhibition curve with a large enough effect; inconclusive = small, poorly fitted or top-dose-only effect, or another doubt; inactive = no such curve, though single readings can be large or run the other way; note: % is set by controls: 0 for no effect and ±100 for the full control effect
#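 P. falciparum expressing integrated firefly luciferase grown in erythrocytes (2% hematocrit, 0.05% parasitemia final) with compounds for 96 hours at 37 C, 5% CO2. Growth inhibition read as loss of luminescence after adding luciferase detection reagent.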
# SARS PLP yeast: qHTS of Yeast-based Assay for SARS-CoV PLP; AID 485353, 2010; 330,000 tested, 0.19% active; S. cerevisiae expressing SARS-CoV PLpro, growth rescue; Potency, µM (highest dose often 32.9 µM), for inactives: at the top dose activity, positive = growth rescue, hits mostly activators; note: 0% is about no effect; nearly all actives have a fitted effect of over 55% in size
# RE007 growth inh: qHTS Assay for Inhibitors of the HIV-1 protein Vpr; S. pombe RE007 Vpr strain, BacTiter-Glo ATP luminescence, 24 h; Potency, µM (titrated, usually from 92.2 µM), for inactives: at the highest dose activity change, negative = less growth, actives largely listed as inhibitors; 360,000 tested, 0.21% active; active = well fitted falling curve with a large enough effect; inconclusive = small, poorly fitted or top-dose-only effect; inactive = no such curve, though single readings can be large or run the other way; note: % is set by controls: 0 for no effect and ±100 for the full control effect; nearly all actives have a fitted effect of over 50% in size
#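 Fission yeast RE007 carrying one integrated HIV-1 vpr copy, seeded at OD 0.01 in PMG+AL medium with 23 nL pinned compound. Grown 24 h at 30 degrees; viability read by BacTiter-Glo luminescence after 5 min.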
# Pf growth 48h: Primary qHTS for delayed death inhibitors of the malarial parasite plastid, 48 hour incubation; P. falciparum luciferase growth in erythrocytes, 48 h; Potency, µM (series often up to 28.7 µM), without a hit: at the top dose activity change, negative = inhibition, most hits filed as inhibitors; 310,000 tested, 5.9% active; active = well fitted inhibition curve with a large enough effect; inconclusive = small, poorly fitted or top-dose-only effect, or another doubt; inactive = no such curve, though single readings can be large or run the other way; note: % is set by controls: 0 for no effect and ±100 for the full control effect
#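 A one-generation exposure of luciferase-tagged malaria parasites in RPMI 1640/Albumax erythrocyte culture, 37 C and 5% CO2. Inhibition is inferred from decreased luminescence after adding detection reagent.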
# * = called active by the depositor; i = inactive; ? = inconclusive; / = no result shown; [ ] = remark or other dose. Unless noted, calls come from the whole dose curve. Potency is the fitted concentration of half-maximal effect.
SMILES,NS1 inh,Pf growth 96h,SARS PLP yeast,RE007 growth inh,Pf growth 48h
O=C(COC(=O)C1CCC1)NC(=O)c1ccccc1,/,51.1%,5.3%,-4.2%,17.6%
C=CCOc1ccc(C(=O)O)cc1Cl,-89.9%,13.1%,-0.3%,1.9%,53.9%
COc1ccc(C(CNC(=O)CCNS(=O)(=O)c2ccc(Br)cc2)N2CCCC2)cc1 (configuration not stated),/,2.08µM*,-4.1%,?,4.15µM*
CC1(C)CC(=O)C(C(O)c2ccccc2)C(C)(C)N1 (configuration not stated),22.8%,19.2%,0.4%,-3.4%,17.0%
CCOCCSc1n[nH]c(=O)n1CCc1ccccc1,0.5%,0.8%,-0.4%,18.0%,31.8%
Cc1cc(C)c(C)c(N=Nc2nc3ccccc3n2C)c1C,-22.0%,15.4%,-51.0%,-17.1%,-79.9%
COc1ccc(C2NCCc3c2[nH]c2ccccc32)cc1COc1ccc(F)cc1 (configuration not stated),-30.4%,?,-3.9%,15.2%,?
O=C(c1cccc(F)c1)N1CCCC(C(=O)N2CCCCC2)C1 (configuration not stated),11.4%,?,5.3%,-9.6%,-24.3%
COCCCN(C(=O)CCSc1ccc(F)cc1)c1c(N)n(Cc2ccccc2)c(=O)[nH]c1=O,/,?,4.7%,3.9%,11.7µM*
CCOC(=O)c1cc2c(C)n(-c3ccc(OCC)cc3)c(C)c2ccc1=O,-13.8%,4.15µM*,-13.3%,20.1%,?
C=CCc1cc(/C=C2/NC(=O)NC2=O)cc(OCC)c1O,/,1.04µM*,1.1%,-23.2%,-3.9%
CCOc1ccc(S(=O)(=O)N2CCC(C(=O)OC(C)C(=O)NC3CCCCC3C)CC2)cc1 (configuration not stated),/,13.1µM*,3.5%,-0.2%,8.28µM*
CC(NC(=O)C1CCN(S(=O)(=O)c2ccc(Br)s2)CC1)c1ccccc1 (configuration not stated),-3.1%,23.8%,-3.2%,8.2%,0.0%
CC(C)Oc1ccc(S(=O)(=O)N2CCOCC2)cc1NC(=O)c1ccc(Cl)c(S(=O)(=O)N2CCOCC2)c1,/,/,/,-5.5%,/
Cc1ccc(-n2cc(CNC(C)Cc3cnccn3)c(-c3cccc(C)c3)n2)cc1 (configuration not stated),-1.2%,20.9%,0.3%,-2.2%,3.29µM*
Cc1cc(OC(=O)c2ccc(Cl)cc2Cl)c([N+](=O)[O-])c(=O)[nH]1,-15.3%,44.8%,0.1%,8.1%,25.8%
Cc1c(-c2ccccc2)nc2ccccc2c1C(=O)O,9.6%,-5.3%,3.0%,7.5%,-2.1%
O=C1NC(=Nc2cccc(Cl)c2)SC1Cc1cccc(Cl)c1Cl (configuration not stated),23.3%,10.4µM*,0.2%,7.5%,-10.2%
CCc1ccc(C2NC(=S)NC3=C2C(=O)CCC3)cc1 (configuration not stated),10.0%,?,11.8%,-6.5%,?
CS(=O)(=O)N1N=C(c2ccco2)CC1c1ccc(Cl)cc1Cl (configuration not stated),-1.6%,5.22µM*,0.5%,23.1%,-4.6%
O=C(Cn1nc(C(F)(F)F)c2c1CCC2)NCc1ccc(Cl)cc1,1.2%,1.9%,17.6%,-24.5%,9.8%
CCCCCCSc1ccc([C@@H]2[C@H]3C(=O)N(CC)C(=O)[C@H]3[C@]3(C(=O)OC)CCCN23)cc1,/,10.4µM*,-1.1%,11.1%,?
O=C(Nc1ccncc1)c1cc(F)cc(F)c1,0.1%,2.94µM*,-8.0%,-7.8%,?
Clc1ccccc1-c1nc(-c2ccncc2)no1,-13.2%,165.9%,-5.0%,?,135.8%
O=C(NC1CC1)c1cc2cc3ccccc3nc2s1,4.6%,13.1µM*,15.0%,-8.9%,-21.4%
SMILES,NS1 inh,Pf growth 96h,SARS PLP yeast,RE007 growth inh,Pf growth 48h
CCC(=O)N1CCN(c2ccnc3cc(Cl)ccc23)CC1,-3.9%,11.7µM*,-0.9%,-5.8%,13.1µM*
COc1ccccc1NC(=O)CSc1nnc(-c2ccccn2)n1Cc1ccco1,-10.0%,11.7µM*,11.5%,-10.8%,?
Cc1cc(C)c(C)c(S(=O)(=O)N2CCC(C(=O)N(C)Cc3nc4ccccc4c(=O)[nH]3)CC2)c1C,/,/,/,15.6%,/
COc1ccc(C2=Nn3c(nnc3C3CCCCC3)SC2)cc1OC,-2.2%,4.65µM*,14.1%,10.8%,/
COC(=O)c1ccc(CSc2nc3c(c(=O)n2-c2ccc(F)cc2)SCC3)o1,-30.5%,?,-18.2%,14.7%,?
CCOc1ccc(OCC)c(-c2c(=O)n(OCc3ccccc3Br)c3ccccc3[n+]2[O-])c1,11.6%,9.28µM*,0.6%,-12.0%,?
COc1ccc(CCNC(=O)CC2(CC3=NS(=O)(=O)c4ccccc4N3)CCCC2)cc1OC,5.1%,9.6%,-3.4%,0.8%,?
COC(=O)C1=C(C)N(Cc2ccccc2)C(=NCc2ccco2)N[C@H]1c1ccc(Br)cc1,-14.8%,/,/,/,/
Cc1cc(C)c2cc(CN(Cc3ccco3)C(=S)NCC3CCCO3)c(=O)[nH]c2c1 (configuration not stated),0.1%,?,0.6%,-8.9%,2.08µM*
COc1ccc(Cl)cc1CN1C(=O)C(Cc2ccccc2)ON=C1C (configuration not stated),/,/,/,i,/
COc1ccccc1Oc1cc(C#N)c(C#N)cc1-n1nnc2ccccc21,-38.8%,2.33µM*,-10.8%,-17.2%,9.28µM*
Cc1ccc(C(C(=O)Nc2ccc3c(c2)OCO3)N(C)C(=O)/C=C\c2ccc3c(c2)OCO3)cc1 (configuration not stated),?,13.4%,2.1%,2.2%,13.1µM*
O=C(CN1CCN(c2ccc(O)cc2)CC1)Nc1cc(S(=O)(=O)N2CCCCC2)ccc1Cl,/,9.28µM*,-0.1%,-8.2%,-29.3%
Cc1cc(N2CCN(C)CC2)nc2ccc(NC(=O)c3ccc(Br)o3)cc12,-1.3%,43.3%,-0.1%,14.3%,1.65µM*
CCN1CCN(c2ccc(NC(=O)CC3OC(=O)c4ccccc43)cc2C)CC1 (configuration not stated),/,/,/,-1.8%,/
CC(O)CSc1nc2c(c(=O)[nH]c(=O)n2C)n1Cc1ccccc1Cl (configuration not stated),20.7%,-8.5%,12.8%,-7.7%,-4.6%
O=c1[nH]ncc2c3ccccc3n(Cc3ccc(F)cc3)c12,-2.1%,-1.3%,6.1%,27.8%,3.29µM*
COc1cc(OC)cc(C(=O)NNC(=O)CCc2nc3ccccc3c(=O)[nH]2)c1,/,?,4.3%,7.1%,-26.5%
Cc1cc(NC(=O)C2CC(=O)N(c3ccccc3C)C2)no1 (configuration not stated),11.4%,11.7µM*,0.3%,0.9%,16.1%
